Measured values: PubChem BioAssay AID1159580 (chemical genetic matrix, 2015)
“And” between values parts separate entries of the source, which are not always exact repeats. Identical values can stand only once. Out of some 5,500 compounds screened, about 2,000 (36%) were called active. Inconclusive results (about 18%) are left out. No stated cut-off is given here; in the data, active means normalized growth mostly below about 0.91 (no sharp cut-off); inconclusive means no clear call, values can overlap the other calls; inactive means mostly above about 0.92. The list shows a part of the results.

Assay: chemical genetic growth profiling, strain panel (AID 1159580);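 further: tested at 20 µM; growth read once vehicle control cultures reached saturation at 30 °C; 1 = growth at the plate median or of vehicle wells; lower values mean less growth of the strain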
Details: S. cerevisiae deletion strains, growth OD

Measured: normalized growth

COc1cc2c(cc1O)CCNC2C (stereo not drawn)
inactive: locus YAL021C, strain ccr4, active compounds read low 1.01 | locus YAL026C, strain drs2, active compounds read low 1 | locus YAL030W, strain snc1, active compounds read low 0.993 | locus YBL061C, strain skt5, active compounds read low 1 | locus YBR009C, strain hhf1, active compounds read low 1 | locus YBR021W, strain FUR4, active compounds read low 1.01 | locus YBR023C, strain chs3, active compounds read low 0.999 | locus YBR171W, strain sec66, active compounds read low 0.982 | locus YBR229C, strain ROT2, active compounds read low 0.993 | locus YBR231C, strain swc5, active compounds read low 0.984 | locus YBR279W, strain paf1, active compounds read low 0.996 | locus YCL011C, strain gbp2, active compounds read low 0.992 | locus YCL016C, strain dcc1, active compounds read low 1.01 | locus YCL029C, strain bik1, active compounds read low 0.968 | locus YCL061C, strain MRC1, active compounds read low 0.989 | locus YCL069W, strain vba3, active compounds read low 0.996 | locus YCR088W, strain abp1, active compounds read low 0.975 | locus YDL005C, strain med2, active compounds read low 0.978 | locus YDL035C, strain GPR1, active compounds read low 1.03 | locus YDL040C, strain nat1, active compounds read low 0.991 | locus YDL074C, strain BRE1, active compounds read low 1 | locus YDL101C, strain DUN1, active compounds read low 0.989 | locus YDL134C, strain PPH21, active compounds read low 1 | locus YDL185W, strain tfp1, active compounds read low 0.981 | locus YDL192W, strain arf1, active compounds read low 0.976 | locus YDR001C, strain nth1, active compounds read low 0.999 | locus YDR069C, strain doa4, active compounds read low 0.975 | locus YDR101C, strain arx1, active compounds read low 0.963 | locus YDR137W, strain rgp1, active compounds read low 0.99 | locus YDR150W, strain NUM1, active compounds read low 0.996 | locus YDR159W, strain sac3, active compounds read low 1.01 | locus YDR162C, strain NBP2, active compounds read low 1.01 | locus YDR195W, strain ref2 0.94 | locus YDR297W, strain sur2, active compounds read low 0.993 | locus YDR318W, strain mcm21, active compounds read low 0.982 | locus YDR334W, strain swr1, active compounds read low 0.99 | locus YDR335W, strain msn5, active compounds read low 0.983 | locus YDR388W, active compounds read low 0.98 | locus YDR392W, strain spt3, active compounds read low 1.03 | locus YDR502C, strain sam2, active compounds read low 0.982 | locus YEL003W, strain gim4, active compounds read low 0.999 | locus YEL037C, strain rad23, active compounds read low 1 | locus YEL061C, strain CIN8 (second series), active compounds read low 0.99 | locus YEL061C, strain CIN8, active compounds read low 0.996 | locus YER015W, strain faa2, active compounds read low 0.995 | locus YER016W, strain bim1, active compounds read low 1.01 | locus YER110C, active compounds read low 0.965 | locus YER111C, strain swi4, active compounds read low 0.975 | locus YER155C, strain BEM2 (second series), active compounds read low 0.94 | locus YER155C, strain BEM2, active compounds read low 0.98 | locus YER167W, strain BCK2, active compounds read low 1.01 | locus YFR010W, strain ubp6, active compounds read low 0.978 | locus YGL078C, strain dbp3, active compounds read low 0.984 | locus YGL086W, strain mad1, active compounds read low 0.968 | locus YGL167C, strain pmr1, active compounds read low 0.993 | locus YGL173C, strain kem1, active compounds read low 1 | locus YGL227W, strain vid30, active compounds read low 0.993 | locus YGL240W, strain doc1, active compounds read low 0.971 | locus YGL248W, strain PDE1, active compounds read low 0.988 | locus YGL253W, strain hxk2, active compounds read low 1 | locus YGR135W, strain pre9, active compounds read low 0.977 | locus YGR252W, strain gcn5, active compounds read low 0.983 | locus YHR013C, strain ard1, active compounds read low 0.99 | locus YHR027C, strain rpn1, active compounds read low 1 | locus YHR030C, strain SLT2, active compounds read low 0.993 and 1.05 | locus YHR079C, strain IRE1 (second series), active compounds read low 0.979 | locus YHR079C, strain IRE1, active compounds read low 1.05 | locus YHR094C, strain hxt1, active compounds read low 0.971 | locus YHR129C, strain ARP1, active compounds read low 0.992 | locus YHR142W, strain chs7, active compounds read low 1.01 | locus YHR200W, strain rpn10, active compounds read low 1 | locus YIL066C, strain RNR3, active compounds read low 1.01 | locus YIL073C, strain SPO22, active compounds read low 0.963 | locus YIL125W, strain kgd1, active compounds read low 0.981 | locus YIR030C, strain dcg1, active compounds read low 0.978 | locus YJL092W, strain hpr5, active compounds read low 0.991 | locus YJL095W, strain BCK1 (second series), active compounds read low 0.978 | locus YJL095W, strain BCK1, active compounds read low 0.984 and 1.01 | locus YJL115W, strain asf1, active compounds read low 0.988 | locus YJL129C, strain trk1, active compounds read low 0.99 | locus YJL134W, strain LCB3, active compounds read low 0.995 | locus YJL154C, strain vps35, active compounds read low 0.994 | locus YJL164C, strain tpk1, active compounds read low 1 | locus YJL166W, strain qcr8, active compounds read low 0.987 | locus YJL168C, strain set2, active compounds read low 0.973 | locus YJL187C, strain SWE1 (second series), active compounds read low 0.992 | locus YJR043C, strain POL32, active compounds read low 1.05 | locus YJR066W, strain TOR1, active compounds read low 0.982 | locus YKL009W, strain mrt4, active compounds read low 0.961 | locus YKL068W, active compounds read low 0.987 | locus YKL085W, strain MDH1 (second series), active compounds read low 0.982 | locus YKL085W, strain MDH1, active compounds read low 0.982 | locus YKL160W, strain elf1, active compounds read low 0.994 | locus YKR001C, strain vps1, active compounds read low 0.958 | locus YKR026C, strain gcn3, active compounds read low 0.989 | locus YKR091W, strain srl3, active compounds read low 0.991 | locus YLL001W, strain dnm1, active compounds read low 0.982 | locus YLL026W, active compounds read low 0.987 | locus YLL041C, strain sdh2, active compounds read low 0.992 | locus YLR027C, strain aat2, active compounds read low 0.98 | locus YLR039C, strain RIC1, active compounds read low 1.02 | locus YLR058C, strain SHM2, active compounds read low 0.995 | locus YLR102C, strain apc9, active compounds read low 0.974 | locus YLR113W, strain HOG1, active compounds read low 0.977 | locus YLR221C, strain rsa3, active compounds read low 0.996 | locus YLR258W, strain gsy2, active compounds read low 0.998 | locus YLR262C, strain YPT6 (second series), active compounds read low 0.994 | locus YLR262C, strain YPT6, active compounds read low 1.05 | locus YLR268W, strain sec22, active compounds read low 0.965 | locus YLR320W, strain mms22, active compounds read low 0.994 | locus YLR330W, strain CHS5, active compounds read low 1 | locus YLR342W, strain FKS1 (second series), active compounds read low 1.03 | locus YLR342W, strain FKS1, active compounds read low 0.987 | locus YLR357W, strain rsc2, active compounds read low 0.979 | locus YLR370C, strain arc18, active compounds read low 0.988 | locus YLR371W, strain rom2, active compounds read low 0.967 | locus YLR384C, strain iki3, active compounds read low 0.985 | locus YLR418C, strain cdc73, active compounds read low 0.973 | locus YML016C, strain PPZ1, active compounds read low 0.991 | locus YML032C, strain rad52, active compounds read low 0.99 | locus YML120C, strain ndi1, active compounds read low 0.991 | locus YML124C, strain tub3, active compounds read low 0.984 | locus YMR058W, strain fet3, active compounds read low 0.991 | locus YMR078C, strain ctf18, active compounds read low 0.977 | locus YMR125W, strain sto1, active compounds read low 1 | locus YMR129W, active compounds read low 0.996 | locus YMR205C, strain PFK2, active compounds read low 0.991 | locus YMR223W, strain ubp8, active compounds read low 0.985 | locus YMR231W, strain pep5, active compounds read low 0.984 | locus YMR307W, strain GAS1, active compounds read low 1.08 | locus YNL067W, strain RPL9B, active compounds read low 0.988 | locus YNL071W, strain lat1, active compounds read low 0.988 | locus YNL128W, strain TEP1, active compounds read low 0.992 | locus YNL153C, strain GIM3, active compounds read low 0.988 | locus YNL183C, strain NPR1, active compounds read low 0.974 | locus YNL209W, strain ssb2, active compounds read low 0.997 | locus YNL233W, strain BNI4, active compounds read low 0.982 | locus YNL248C, strain rpa49, active compounds read low 0.997 | locus YNL250W, strain rad50, active compounds read low 0.99 | locus YNL271C, strain bni1, active compounds read low 0.975 | locus YNL298W, strain CLA4, active compounds read low 0.989 | locus YNL307C, strain MCK1, active compounds read low 0.969 | locus YNL322C, strain KRE1 (second series), active compounds read low 0.98 | locus YNR049C, strain mso1, active compounds read low 0.987 | locus YNR052C, strain pop2, active compounds read low 0.973 | locus YOL012C, strain htz1 0.945 | locus YOL147C, strain pex11, active compounds read low 0.979 | locus YOR001W, strain rrp6, active compounds read low 0.958 | locus YOR061W, strain CKA2, active compounds read low 0.997 | locus YOR069W, strain VPS5, active compounds read low 0.987 | locus YOR070C, strain gyp1, active compounds read low 0.999 | locus YOR080W, strain dia2, active compounds read low 0.987 | locus YOR083W, strain WHI5, active compounds read low 0.988 | locus YOR106W, strain vam3, active compounds read low 0.989 | locus YOR136W, strain idh2, active compounds read low 0.964 | locus YOR144C, strain elg1, active compounds read low 0.983 | locus YOR184W, strain ser1, active compounds read low 0.988 | locus YOR231W, strain MKK1, active compounds read low 1 | locus YOR265W, strain rbl2, active compounds read low 0.984 | locus YOR270C, strain vph1, active compounds read low 1.02 | locus YOR290C, strain snf2, active compounds read low 0.999 | locus YOR316C, strain cot1, active compounds read low 0.981 | locus YPL051W, strain arl3, active compounds read low 0.985 | locus YPL055C, strain LGE1, active compounds read low 1 | locus YPL078C, strain atp4, active compounds read low 0.989 | locus YPL106C, strain sse1, active compounds read low 0.991 | locus YPL240C, strain hsp82, active compounds read low 1 | locus YPL256C, strain CLN2, active compounds read low 1.06 | locus YPR119W, strain clb2, active compounds read low 0.978 | locus YPR141C, strain kar3, active compounds read low 0.968 | locus YPR163C, strain tif3, active compounds read low 0.979 | locus YPR167C, strain met16, active compounds read low 0.974 | strain wtn01, active compounds read low 0.952
